Source: PubChem (National Center for Advancing Translational Sciences (NCATS))
Only some compounds are listed: those with a hit (about 8.3% of all), similar ones and a draw of the others.
RORgamma inh – ROR gamma (mouse) transcription inhibition. P51450. Drosophila S2 Gal4-RORgamma UAS-luciferase reporter, 20 h. Potency, µM (series often up to 53.6 µM), for inactives: at the highest dose activity change, negative = inhibition, usual class: inhibitors. 5.4% of 310,000 active; further: potency means the concentration at half of the fitted maximal effect; on the % scale 0 is the no-effect control and ±100 the full control effect; nearly all actives have a fitted effect of over 60% in size
Target sequence (P51450 whole entry, looked up, the tested form may be a part): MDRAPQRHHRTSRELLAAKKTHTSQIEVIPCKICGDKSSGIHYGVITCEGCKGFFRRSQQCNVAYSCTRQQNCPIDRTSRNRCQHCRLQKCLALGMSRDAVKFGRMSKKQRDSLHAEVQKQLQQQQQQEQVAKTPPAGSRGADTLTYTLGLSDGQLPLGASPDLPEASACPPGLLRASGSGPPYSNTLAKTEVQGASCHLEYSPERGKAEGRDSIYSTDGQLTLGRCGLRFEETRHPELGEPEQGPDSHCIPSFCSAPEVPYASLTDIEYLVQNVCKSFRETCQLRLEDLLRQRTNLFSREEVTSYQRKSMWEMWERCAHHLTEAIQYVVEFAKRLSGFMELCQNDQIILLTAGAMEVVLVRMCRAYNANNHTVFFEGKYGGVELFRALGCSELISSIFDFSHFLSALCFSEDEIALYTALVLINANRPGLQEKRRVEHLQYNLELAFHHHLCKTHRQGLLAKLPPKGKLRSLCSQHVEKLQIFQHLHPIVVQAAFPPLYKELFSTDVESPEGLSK
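ROR gamma transcriptional activity was tracked as Gal4-UAS luciferase output in stably transfected Drosophila Schneider cells, with compound added 1 hr before 700 uM copper sulfate induction and a 20 hr ambient-temperature incubation.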
MCF10A rereplic – induces DNA re-replication in MCF 10a normal breast cells; 2.9% of 350,000 active; Potency, µM (top dose mostly 46.1 µM), for the others: at the top dose activity, positive = re-replication, most hits filed as activators; MCF 10A DNA re-replication, Hoechst nuclear intensity, 48 h; further: potency means the concentration at half of the fitted maximal effect; % of control where 0% means no effect; nearly all actives have a fitted effect of over 50% in size
Chronic BCR inh – blocks chronic active B-cell receptor signaling. Potency, µM (titrated, usually from 46.1 µM), for inactives: at the highest dose activity change, negative = inhibition, actives largely listed as inhibitors. 0.05% of 340,000 active. ABC-DLBCL IkBa-CBG/CBR reporter, luminescence ratio, 4 h; active means well fitted inhibition curve with a large enough effect in the signal ratio, with a control signal flat, not every such curve was filed as active; inconclusive means small, poorly fitted or top-dose-only effect, or effect the other way, or a change in a side signal; the % refers to the signal ratio;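 further: potency means the concentration at half of the fitted maximal effect; plate controls were basal doxycycline-induced cells for no effect and cells given 10 µM MG132 for full effect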
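TMD8 human ABC-DLBCL cells with doxycycline-inducible IκBα–green luciferase fusion and unfused red luciferase, in 0.5% FBS medium; compounds up to 46 uM, 4 h at 37C. Green/red luminescence ratio, filter-overlap corrected, fitted to concentration-response curves.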
SW480 rerep – DNA re-replication induction in SW480 cells. 1.8% of 340,000 active. SW480 DNA re-replication, Hoechst DNA content imaging, 48 h. AID 624297. Potency, µM (highest dose often 46.1 µM), for the others: at the highest dose re-replication activation, actives largely listed as activators; further: potency means the concentration at half of the fitted maximal effect; % of control where 0% means no effect; nearly all actives have a fitted effect of over 55% in size
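Per well, 250 cells were exposed to pinned compound for 48 hr. Nuclear DNA was visualised with Hoechst (40 min, 37 C) and total object intensity recorded by fluorescence scanning.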
Giardia killer – Giardia lamblia killing. activity change, % at 7.66 µM, hits read low. AID 540267. 0.15% of 340,000 active. Giardia lamblia trophozoite viability; in the data active means activity change below about -80%; inconclusive means between about -30% and that limit;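 further: parasites exposed to compound for two days anaerobically before the ATP read; on the % scale 0 is the no-effect control and ±100 the full control effect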
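Luminescent ATP signal served as the viability read-out, measured 15-30 min after adding ATP detection reagent to trophozoites that had been incubated with compounds for 48 hrs at 37 deg C anaerobically at 100 cells/well.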
VP16 counter – Gal4-VP16 reporter inhibition counter-screen | Drosophila S2 Gal4-VP16 UAS-luciferase, luminescence, 20 h | Potency, µM (top dose mostly 53.6 µM), inactives show top-dose activity, negative = inhibition, hits mostly inhibitors | 3.5% of 310,000 active | AID 2546;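 further: Gal4-VP16 expression switched on by copper sulfate through the metallothionein promoter; potency means the concentration at half of the fitted maximal effect; on the % scale 0 is the no-effect control and ±100 the full control effect; nearly all actives have a fitted effect of over 50% in size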
* hit, by the source's call; ? = inconclusive; . = not tested or not shown; [ ] = dose if it differs, or a comment. Unless noted, the call rests on the fitted dose curve; in most records, active means well fitted curve in the direction sought with a large enough effect; inconclusive means small, poorly fitted or top-dose-only effect, or another doubt; inactive means no such curve, though single readings can be large; an effect the other way counts as inactive or inconclusive.

SMILES	RORgamma inh	MCF10A rereplic	Chronic BCR inh	SW480 rerep	Giardia killer	VP16 counter
CCOc1cc(C2NC(=O)N(C)C(C)=C2[N+](=O)[O-])ccc1OC(C)=O (centres undefined)	-27%	15%	-14%	-5%	4	1%
CCOC(=O)c1c(C)[nH]c(C(=O)OC(C)C(=O)NCc2ccccc2)c1C (centres undefined)	.	9%	11%	9%	7	.
CCCOc1ccc(-c2nn(-c3ccccc3)cc2/C=C2\SC(N)=NC2=O)cc1	8%	4.6µM*	-5%	?	-8	-12%
Cc1cc(/C=N/Nc2nc(N)ncc2[N+](=O)[O-])c(C)n1-c1ccccc1F	1.6µM*	.	-24%	.	.	7.1µM*
COc1cc(OC)c2c(C)cc(=O)oc2c1C(CCN1CCCC(C)C1)c1ccc(N(C)C)cc1 (centres undefined)	-27%	.	.	.	-17	4%
COc1ccc(NC(=O)CSc2nnc(-c3ccncc3)o2)c(OC)c1	.	-6%	2%	-88%	-1	.
COCCCNC(=O)c1c(N)n(/N=C/c2ccccn2)c2nc3ccccc3nc12	17%	?	?	?	1	-5%
CCOC(=O)C1=NN(C(=O)COc2ccccc2)C(O)(c2ccc(Br)cc2)C1 (centres undefined)	4.5µM*	-7%	-2%	-21%	4	11µM*
CC(=O)N1CCC(C(=O)NC2CCCc3c2cnn3-c2cc(F)cc(F)c2)CC1 (centres undefined)	-4%	6%	5%	9%	21	-4%
CCOc1cc2[nH]c(=S)n(CCCN3CCOCC3)c(=O)c2cc1OCC	-13%	13%	?	0%	4	-17%
CCOC(=O)c1sc(NC(C)=O)cc1C	3%	-2%	?	-3%	-6	13%
CC(C)CC1=C/C(=C/c2ccc(-c3ccccc3)o2)C(=O)O1	14%	26µM*	-1%	2%	-10	6%
Cc1cc(C)n2cc(CSc3nncn3C)nc2n1	0%	?	1%	0%	-3	3%
COc1ccc(Nc2nccc3c2ncn3C)cc1	.	6%	.	-7%	-6	.
C[C@@]12C(=O)Nc3ccc(Cl)cc3C(=O)N1[C@H]1c3cc(Br)ccc3OC[C@@H]1[C@@H]2c1ccccc1	.	1%	?	16µM*	-5	.
COc1cc(C2C3=C(COC3=O)Oc3cc4c(cc32)OCO4)cc(OC)c1OC(C)=O (centres undefined)	.	?	.	0.13µM*	?	.
Cc1ccc(CCNC(=O)c2nn(C)c3c2CS(=O)(=O)c2ccccc2-3)cc1	13%	1%	8%	?	2	-10%
CC(C)C[C@@H](CSc1ccc(Br)cc1)N1CCN(CC(C)C)CCC1=O	?	9%	1%	-2%	-8	25%
CCOC(=O)CC(=O)COc1nc2cc3c(nc2o1)CCCC3	2%	-3%	?	5%	-13	0%
COC(=O)c1nc(NNC(=O)c2ccccc2)sc1-c1ccccc1	14µM*	6%	-7%	12%	-6	-26%
S=C(NCC1CCCO1)N1CCN(c2nc(-c3ccc(Cl)cc3)cs2)CC1 (centres undefined)	?	48%	-1%	?	-7	?
CCOc1ccc(CNC(=S)N/N=C\c2ccc([N+](=O)[O-])cc2)cc1	1.3µM*	-4%	?	-7%	0	2.8µM*
COc1cccc(NC(=S)N2CCC(Cc3ccccc3)CC2)c1	7.1µM*	11%	0%	-5%	-2	18µM*
COc1ccccc1/C=C/C(=O)c1ccc(NC(C)=O)cc1	?	16µM*	?	5%	10	?
OC(COc1ccc(-c2ccccc2)cc1)CN1CCOCC1 (centres undefined)	12%	.	2%	.	.	-10%
Cc1ccc(CSc2nnc(SCC(=O)N/N=C/C=C/c3ccco3)s2)cc1	7.1µM*	3%	?	0%	9	11µM*
CNC(=O)c1[nH]cnc1C(=O)Nc1cccc(OC)c1	7.1µM*	?	?	-7%	-3	14µM*
COc1ccc(C(=O)n2c(N)nc3ccccc32)cc1OC	?	2%	?	-7%	7	?
